Assay results as given in publication PMC7862700, “An all-to-all approach to the identification of sequence-specific readers for epigenetic DNA modifications on cytosine”.

Tests used:
Test in all cases: DAPPL (digital affinity profiling via proximity ligation, sequencing); 10 mM Tris-HCl pH 7.5, 50 mM NaCl, 1 mM DTT, 4% glycerol, room temperature, 30 min; GST-TFs on glutathione beads, 16-mer random dsDNA library, 0.1% formaldehyde crosslink after washing; high values mean tight binding
Conditions in all cases: protein: recombinant; tags: N-terminal GST; dsDNA, one strand shown
FLI1 = target: T1, FLI1 (Homo sapiens, UniProt Q01543 1-452)
T1 sequence: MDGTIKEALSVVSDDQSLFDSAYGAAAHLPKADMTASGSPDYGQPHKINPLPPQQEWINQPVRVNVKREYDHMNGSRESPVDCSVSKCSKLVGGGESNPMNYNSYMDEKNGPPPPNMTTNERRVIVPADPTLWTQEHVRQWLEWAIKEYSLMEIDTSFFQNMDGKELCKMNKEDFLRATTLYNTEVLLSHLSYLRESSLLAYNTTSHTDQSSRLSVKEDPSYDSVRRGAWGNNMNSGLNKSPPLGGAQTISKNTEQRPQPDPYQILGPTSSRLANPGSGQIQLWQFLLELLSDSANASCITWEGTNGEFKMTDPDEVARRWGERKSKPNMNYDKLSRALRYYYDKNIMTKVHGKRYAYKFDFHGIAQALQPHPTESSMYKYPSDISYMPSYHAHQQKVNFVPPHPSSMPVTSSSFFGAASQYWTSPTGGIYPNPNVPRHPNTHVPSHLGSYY
Method in brief: (§1)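 Sequencing on an Illumina NextSeq500 followed washing, crosslinking with 0.1% formaldehyde, proximity ligation (BsaI/T4 ligase, 1 h, 37 °C) and PCR amplification of pools that had been incubated for 30 min at room temperature with 200 nmole of a random double-stranded 16-mer DNA library in Tris/NaCl/DTT/glycerol buffer. Each pool held DNA-barcoded human transcription factors, expressed in yeast as GST fusions and captured on glutathione beads, plus a tag-only sample. Binding signal is a hexamer's read frequency for a factor divided by its frequency in the tag-only sample.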

ELK1 = target: T2, ELK1 (Homo sapiens, UniProt P19419 1-428)
T2 sequence: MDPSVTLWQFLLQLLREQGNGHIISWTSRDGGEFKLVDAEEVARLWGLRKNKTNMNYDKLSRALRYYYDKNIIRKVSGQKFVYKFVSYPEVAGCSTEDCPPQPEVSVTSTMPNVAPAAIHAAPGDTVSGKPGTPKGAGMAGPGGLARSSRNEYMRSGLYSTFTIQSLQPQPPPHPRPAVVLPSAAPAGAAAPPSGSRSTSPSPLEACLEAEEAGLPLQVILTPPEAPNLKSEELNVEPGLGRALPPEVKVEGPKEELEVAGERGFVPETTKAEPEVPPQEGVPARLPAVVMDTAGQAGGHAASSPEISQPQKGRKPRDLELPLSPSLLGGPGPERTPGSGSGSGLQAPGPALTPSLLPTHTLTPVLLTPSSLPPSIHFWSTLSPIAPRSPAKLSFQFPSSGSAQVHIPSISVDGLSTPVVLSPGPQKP
Method in brief: as §1

GABPA = target: T3, GABPA (Homo sapiens, UniProt Q06546 1-454)
T3 sequence: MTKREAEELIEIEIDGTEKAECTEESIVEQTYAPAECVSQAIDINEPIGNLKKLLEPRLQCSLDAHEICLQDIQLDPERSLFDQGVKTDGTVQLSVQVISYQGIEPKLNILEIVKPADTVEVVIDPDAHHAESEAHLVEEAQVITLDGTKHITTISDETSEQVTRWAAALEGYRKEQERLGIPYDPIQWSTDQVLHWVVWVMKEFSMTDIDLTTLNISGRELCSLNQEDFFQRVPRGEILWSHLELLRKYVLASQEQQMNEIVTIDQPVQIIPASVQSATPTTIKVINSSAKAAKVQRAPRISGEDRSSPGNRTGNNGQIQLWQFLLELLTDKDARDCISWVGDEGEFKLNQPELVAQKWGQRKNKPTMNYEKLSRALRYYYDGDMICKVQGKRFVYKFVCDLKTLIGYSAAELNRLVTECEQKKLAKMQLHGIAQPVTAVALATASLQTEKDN
Method in brief: as §1

ERG = target: T4, ERG (Homo sapiens, UniProt P11308 1-479)
T4 sequence: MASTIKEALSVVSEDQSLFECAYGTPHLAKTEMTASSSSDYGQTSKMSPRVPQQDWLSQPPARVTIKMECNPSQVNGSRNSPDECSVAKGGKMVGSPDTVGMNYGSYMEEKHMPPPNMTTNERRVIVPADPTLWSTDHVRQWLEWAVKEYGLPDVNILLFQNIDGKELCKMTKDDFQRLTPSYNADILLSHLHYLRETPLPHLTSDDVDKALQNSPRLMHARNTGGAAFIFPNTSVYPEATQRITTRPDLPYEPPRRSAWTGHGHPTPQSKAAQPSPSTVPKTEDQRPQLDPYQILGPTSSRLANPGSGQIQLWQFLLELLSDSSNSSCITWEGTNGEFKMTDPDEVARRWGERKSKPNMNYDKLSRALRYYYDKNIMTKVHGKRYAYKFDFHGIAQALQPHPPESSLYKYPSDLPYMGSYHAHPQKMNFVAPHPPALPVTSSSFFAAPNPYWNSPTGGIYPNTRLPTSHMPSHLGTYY
Method in brief: as §1

ELF1 = ELF1 (Homo sapiens, UniProt P32519 1-619)
Method in brief: as §1

EHF = target: T5, EHF (Homo sapiens, UniProt Q9NZC4 1-300)
T5 sequence: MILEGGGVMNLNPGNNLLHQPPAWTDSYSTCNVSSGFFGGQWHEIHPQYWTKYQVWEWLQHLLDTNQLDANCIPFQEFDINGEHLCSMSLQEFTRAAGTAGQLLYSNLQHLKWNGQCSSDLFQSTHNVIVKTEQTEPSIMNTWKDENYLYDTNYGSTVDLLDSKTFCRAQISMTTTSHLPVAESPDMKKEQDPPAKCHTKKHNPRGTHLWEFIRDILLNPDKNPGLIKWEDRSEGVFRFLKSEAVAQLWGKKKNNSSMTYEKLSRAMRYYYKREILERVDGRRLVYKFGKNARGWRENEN
Method in brief: as §1

SPI1 = SPI1 (Homo sapiens, UniProt P17947 1-270)
Method in brief: as §1

SPIB = SPIB (Homo sapiens, UniProt Q01892 1-262)
Method in brief: as §1

ELK3 = target: T6, ELK3 (Homo sapiens, UniProt P41970 1-407)
T6 sequence: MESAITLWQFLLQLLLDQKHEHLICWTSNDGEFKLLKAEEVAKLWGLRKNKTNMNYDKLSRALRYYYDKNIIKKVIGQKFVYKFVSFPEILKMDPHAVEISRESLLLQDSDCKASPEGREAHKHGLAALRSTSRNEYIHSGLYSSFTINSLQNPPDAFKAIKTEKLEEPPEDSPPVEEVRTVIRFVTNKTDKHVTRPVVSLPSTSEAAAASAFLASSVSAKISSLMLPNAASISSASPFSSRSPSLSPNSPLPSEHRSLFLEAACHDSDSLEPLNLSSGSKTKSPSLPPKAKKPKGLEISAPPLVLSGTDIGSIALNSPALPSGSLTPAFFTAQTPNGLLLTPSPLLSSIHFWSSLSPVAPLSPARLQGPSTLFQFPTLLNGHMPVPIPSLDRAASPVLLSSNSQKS
Method in brief: as §1

Sequence of SPIB (Q01892 whole entry): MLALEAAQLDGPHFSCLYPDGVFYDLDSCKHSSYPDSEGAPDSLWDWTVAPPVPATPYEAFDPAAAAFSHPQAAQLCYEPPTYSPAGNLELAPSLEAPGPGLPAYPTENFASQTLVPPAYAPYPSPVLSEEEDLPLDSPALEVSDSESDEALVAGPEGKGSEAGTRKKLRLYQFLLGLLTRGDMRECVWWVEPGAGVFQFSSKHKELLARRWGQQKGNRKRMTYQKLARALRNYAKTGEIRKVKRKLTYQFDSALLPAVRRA
Sequence of ELF1 (P32519 whole entry): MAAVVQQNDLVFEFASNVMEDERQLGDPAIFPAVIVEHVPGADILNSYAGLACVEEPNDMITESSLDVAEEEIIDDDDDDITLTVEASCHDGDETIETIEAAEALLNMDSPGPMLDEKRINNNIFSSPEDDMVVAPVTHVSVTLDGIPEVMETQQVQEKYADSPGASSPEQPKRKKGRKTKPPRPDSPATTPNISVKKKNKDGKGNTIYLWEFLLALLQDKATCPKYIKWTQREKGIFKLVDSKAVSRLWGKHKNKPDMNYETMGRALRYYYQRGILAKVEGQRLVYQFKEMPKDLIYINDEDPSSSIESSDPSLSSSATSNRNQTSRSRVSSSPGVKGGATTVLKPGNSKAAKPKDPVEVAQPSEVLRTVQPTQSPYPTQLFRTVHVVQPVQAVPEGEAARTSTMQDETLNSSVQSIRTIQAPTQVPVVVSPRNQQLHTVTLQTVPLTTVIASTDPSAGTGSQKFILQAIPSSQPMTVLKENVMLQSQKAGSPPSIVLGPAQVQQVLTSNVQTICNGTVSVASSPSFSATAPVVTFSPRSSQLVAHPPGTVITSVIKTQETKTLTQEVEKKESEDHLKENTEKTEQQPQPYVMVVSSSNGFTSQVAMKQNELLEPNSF

| Sequence | binding signal (FLI1) | binding signal (ELK1) | binding signal (GABPA) | binding signal (ERG) | binding signal (ELF1) | binding signal (EHF) | binding signal (SPI1) | binding signal (SPIB) | binding signal (ELK3) |
| --- | --- | --- | --- | --- | --- | --- | --- | --- | --- |
| AACATG | 1.24 fold enrichment (6-mer frequency, TF over GST control) | 1.21 fold enrichment (6-mer frequency, TF over GST control) | 1.15 fold enrichment (6-mer frequency, TF over GST control) | 1.16 fold enrichment (6-mer frequency, TF over GST control) | 1.22 fold enrichment (6-mer frequency, TF over GST control) | 1.05 fold enrichment (6-mer frequency, TF over GST control) | 1.15 fold enrichment (6-mer frequency, TF over GST control) | 1.16 fold enrichment (6-mer frequency, TF over GST control) | 1.19 fold enrichment (6-mer frequency, TF over GST control) |
| GCACGC | 1.03 fold enrichment (6-mer frequency, TF over GST control) | 1.09 fold enrichment (6-mer frequency, TF over GST control) | 1.14 fold enrichment (6-mer frequency, TF over GST control) | 1.03 fold enrichment (6-mer frequency, TF over GST control) | 1.15 fold enrichment (6-mer frequency, TF over GST control) | 1.15 fold enrichment (6-mer frequency, TF over GST control) | 1.12 fold enrichment (6-mer frequency, TF over GST control) | 1.19 fold enrichment (6-mer frequency, TF over GST control) | 1.09 fold enrichment (6-mer frequency, TF over GST control) |
| TCCCAA | 1.14 fold enrichment (6-mer frequency, TF over GST control) | 1.2 fold enrichment (6-mer frequency, TF over GST control) | 1.25 fold enrichment (6-mer frequency, TF over GST control) | 1.28 fold enrichment (6-mer frequency, TF over GST control) | 1.3 fold enrichment (6-mer frequency, TF over GST control) | 1.31 fold enrichment (6-mer frequency, TF over GST control) | 1.2 fold enrichment (6-mer frequency, TF over GST control) | 1.15 fold enrichment (6-mer frequency, TF over GST control) | 1.28 fold enrichment (6-mer frequency, TF over GST control) |
| TTACGA | 1.21 fold enrichment (6-mer frequency, TF over GST control) | 1.14 fold enrichment (6-mer frequency, TF over GST control) | 1.18 fold enrichment (6-mer frequency, TF over GST control) | 1.06 fold enrichment (6-mer frequency, TF over GST control) | 1.14 fold enrichment (6-mer frequency, TF over GST control) | 1.07 fold enrichment (6-mer frequency, TF over GST control) | 1.09 fold enrichment (6-mer frequency, TF over GST control) | 1.07 fold enrichment (6-mer frequency, TF over GST control) | 1.09 fold enrichment (6-mer frequency, TF over GST control) |
| TTCTAA | 1.28 fold enrichment (6-mer frequency, TF over GST control) | 1.23 fold enrichment (6-mer frequency, TF over GST control) | 1.2 fold enrichment (6-mer frequency, TF over GST control) | 1.25 fold enrichment (6-mer frequency, TF over GST control) | 1.23 fold enrichment (6-mer frequency, TF over GST control) | 1.22 fold enrichment (6-mer frequency, TF over GST control) | 1.14 fold enrichment (6-mer frequency, TF over GST control) | 1.17 fold enrichment (6-mer frequency, TF over GST control) | 1.08 fold enrichment (6-mer frequency, TF over GST control) |
| CTCGCC | 1.16 fold enrichment (6-mer frequency, TF over GST control) | 1.38 fold enrichment (6-mer frequency, TF over GST control) | 1.26 fold enrichment (6-mer frequency, TF over GST control) | 1.21 fold enrichment (6-mer frequency, TF over GST control) | 1.25 fold enrichment (6-mer frequency, TF over GST control) | 1.19 fold enrichment (6-mer frequency, TF over GST control) | 1.17 fold enrichment (6-mer frequency, TF over GST control) | 1.24 fold enrichment (6-mer frequency, TF over GST control) | 1.25 fold enrichment (6-mer frequency, TF over GST control) |
| CTCCTG | 1.66 fold enrichment (6-mer frequency, TF over GST control) | 1.69 fold enrichment (6-mer frequency, TF over GST control) | 1.74 fold enrichment (6-mer frequency, TF over GST control) | 1.51 fold enrichment (6-mer frequency, TF over GST control) | 1.65 fold enrichment (6-mer frequency, TF over GST control) | 1.33 fold enrichment (6-mer frequency, TF over GST control) | 1.58 fold enrichment (6-mer frequency, TF over GST control) | 1.7 fold enrichment (6-mer frequency, TF over GST control) | 1.73 fold enrichment (6-mer frequency, TF over GST control) |
